In PubChem BioAssay (NCI) one finds growth data, which are given here for 16 compounds.

Molecules are shown by their SMILES. About 83,000 compounds went through this panel and 20% of them were active in at least one assay; those are over-represented in the sample as a whole.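 Activity criterion: percent growth below 10, measured after cells in 96-well plates were exposed to a single compound concentration for 48 hours.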 Values without a mark were called inactive. Activity calls are given as the source filed them.

Some test systems named below: T-47D breast; BT-549 breast; MDA-MB-435 melanoma; SW-620 colon; MCF7 breast; HCT-116 colon; HCC-2998 colon; KM12 colon.
Assay in all cases: NCI-60 one-dose screen, 48 h (100 = growth as untreated, 0 = no growth, -100 = all killed)
Holding throughout (conditions): 10 µM unless noted

Consider `CCCCCCCC/C=C\CCCCCCCCOc1ccccc1CC(=O)NCC[N+](C)(C)C`, for which the growth was 94.4% in the experiment with T-47D breast; 77.4% in the experiment on BT-549 breast; 95.6% in the experiment with MDA-MB-435 melanoma; 69.5% in the experiment on SW-620 colon; 73% with MCF7 breast; 65.8% with HCT-116 colon. The growth with HCC-2998 colon is 33.7%; in the experiment on KM12 colon, 36.4%.
As to `COc1ccc(-c2nc3c(c(=O)n2C(C)=O)C(c2ccc(Cl)cc2)c2sc4c(Cl)cccc4c2O3)cc1` (stereo not drawn), the growth in the experiment with T-47D breast is 11.9%; with BT-549 breast, -26.9% (active); with MDA-MB-435 melanoma, 0.072% (active); in the experiment on SW-620 colon, -17.5% (active); in the experiment with MCF7 breast, 4.61% (active); in the experiment on HCT-116 colon, -58.6% (active). Moreover, the figures for the growth in the experiment with HCC-2998 colon and with KM12 colon were -34.5% (active) and -8.16% (active), respectively.
`O=c1[nH][n+](-c2ccc(Cl)cc2)no1`: the growth was 26.9% with T-47D breast; 91.8% in the experiment with BT-549 breast; 30.8% with MDA-MB-435 melanoma; 40.8% with SW-620 colon; 58.4% with MCF7 breast; 84.5% in the experiment on HCT-116 colon. For the same compound, the growth in the experiment on HCC-2998 colon was 32.4%; in the experiment on KM12 colon, 31.3%.
For the compound `CCOc1c(C#N)nnc2c(C#N)c(NC(=O)c3ccccc3)nn12`, the growth in the experiment on T-47D breast is 98.8%; in the experiment on BT-549 breast, 102%; with MDA-MB-435 melanoma, 102%; in the experiment on SW-620 colon, 102%; in the experiment on MCF7 breast, 93.4%; in the experiment on HCT-116 colon it was 100%. The growth was 104% in the experiment on HCC-2998 colon and 101% with KM12 colon.
Turning to `CCN(CC)CCCC(C)Nc1c2ccc(Cl)cc2nc2ccc(O)cc12` (stereo not drawn), the growth in the experiment on T-47D breast is 49.7%; in the experiment on BT-549 breast, 64.8%; in the experiment on MDA-MB-435 melanoma, 27%; in the experiment on SW-620 colon, 24.5%; in the experiment with MCF7 breast it was 6.22% (active); in the experiment with HCT-116 colon, 14.8%. The growth in the experiment on HCC-2998 colon is 25.4%; in the experiment on KM12 colon, 30.4%.
`C=C1C(=O)O[C@H]2[C@H]1CC/C(COC(=O)C(=O)c1c[nH]c3ccccc13)=C\CC[C@@]1(C)O[C@@H]21`: the growth in the experiment on T-47D breast was -56.8% (active); in the experiment with BT-549 breast, -67.3% (active); in the experiment with MDA-MB-435 melanoma it was -59.4% (active); with SW-620 colon, -64.9% (active); with MCF7 breast it was -16.9% (active); in the experiment with HCT-116 colon, -88.6% (active). For the same compound, the values for the growth in the experiment on HCC-2998 colon and in the experiment with KM12 colon were -79.5% (active) and -56.5% (active), respectively.
With `N#Cc1c2c(nn(-c3ccccc3)c1=O)C(O)=C([N+](=O)[O-])C(c1ccccc1)C2` (stereo not drawn), the growth is 35.1% with T-47D breast; 91.9% in the experiment on BT-549 breast; 83.1% in the experiment on MDA-MB-435 melanoma; 80.6% in the experiment with SW-620 colon; 24.4% with MCF7 breast; 58.6% with HCT-116 colon. The values for the growth in the experiment with HCC-2998 colon and with KM12 colon were 101% and 35.7%, respectively.
Regarding `C=CCOC1=CC(=O)c2ccccc2C1=O`, the growth is 54.2% in the experiment with T-47D breast; 95.4% in the experiment on BT-549 breast; -67.5% (active) in the experiment with MDA-MB-435 melanoma; 33.2% with SW-620 colon; -2.95% (active) in the experiment with MCF7 breast; 8.07% (active) with HCT-116 colon. Besides, the figures for the growth in the experiment with HCC-2998 colon and in the experiment with KM12 colon were 98% and 87.8%, respectively.
For `O=C(/C=C/c1cccc(O)c1)c1cccc(-n2cc(-c3ccc4ccccc4c3)[nH]c2=O)c1`, the growth in the experiment on T-47D breast is -22.5% (active); with BT-549 breast, -29.8% (active); with MDA-MB-435 melanoma, -15.6% (active); in the experiment on SW-620 colon, -55.1% (active); with MCF7 breast, -32.2% (active); with HCT-116 colon, -100% (active). Further, the growth is 44.3% with HCC-2998 colon and -72% (active) in the experiment on KM12 colon.
As to `COc1ccc(-c2nc(SCCC(C)C)nc(N/N=C\c3cccc(Cl)c3)c2C#N)cc1`, the growth was 59.7% in the experiment with T-47D breast; 85.5% in the experiment on BT-549 breast; 88.5% in the experiment on MDA-MB-435 melanoma; 54.4% in the experiment with SW-620 colon; 73.3% with MCF7 breast; 33.3% with HCT-116 colon. Also, the growth in the experiment on HCC-2998 colon was 92.2%; with KM12 colon, 90.6%.
As for `CN(C)CC1C(=O)O[C@H]2[C@H]1CC/C(COC(=O)c1cc3ccccc3[nH]1)=C\CC[C@@]1(C)O[C@@H]21` (stereo partly drawn), the growth with T-47D breast was -76.6% (active); with BT-549 breast it was -52% (active); in the experiment on MDA-MB-435 melanoma it was -38.2% (active); with SW-620 colon, -19.3% (active); in the experiment with MCF7 breast it was -41.8% (active); in the experiment on HCT-116 colon it was -83.3% (active). The growth is -82% (active) in the experiment with HCC-2998 colon and 6.93% (active) in the experiment on KM12 colon.
Regarding `CC1=NOC(=O)/C1=C\c1ccc(O)cc1`, the growth with T-47D breast was 104%; with BT-549 breast it was 107%; in the experiment on MDA-MB-435 melanoma, 102%; in the experiment on SW-620 colon, 102%; in the experiment on MCF7 breast, 94.6%; in the experiment with HCT-116 colon, 103%. The growth with HCC-2998 colon was 109%; in the experiment with KM12 colon, 101%.
As for `CCCCn1c(=O)c2c(nc(NCCc3ccc(O)c(O)c3)n2CCC)n(CCCC)c1=O`, the growth was 49.3% with T-47D breast; 102% with BT-549 breast; 82.6% in the experiment on MDA-MB-435 melanoma; 89.1% in the experiment with SW-620 colon; 65% in the experiment on MCF7 breast; 63.3% in the experiment with HCT-116 colon. Further, the results for the growth in the experiment on HCC-2998 colon and with KM12 colon were 78.8% and 61.3%, respectively.
Regarding `O=C1/C(=C\c2cccnc2)SC(=S)N1CCc1ccc(O)cc1`, the growth in the experiment with T-47D breast is 37.6%; in the experiment with BT-549 breast, 72.2%; in the experiment on MDA-MB-435 melanoma it was 22.4%; with SW-620 colon, 44.4%; with MCF7 breast, 30.3%; in the experiment with HCT-116 colon it was 15%. Further, the growth in the experiment on HCC-2998 colon is 72.1%; in the experiment on KM12 colon it was -3.09% (active).
In the case of `CCc1ccccc1-n1c(-c2ccc(Cl)cc2)cc(-c2ccc(OC)cc2)c(C#N)c1=O`, the growth in the experiment with T-47D breast is 92.3%; in the experiment on BT-549 breast, 154%; in the experiment on MDA-MB-435 melanoma, 89%; with SW-620 colon, 104%; in the experiment with MCF7 breast, 85.6%; in the experiment with HCT-116 colon, 94.6%. Also, the growth is 109% in the experiment on HCC-2998 colon and 87.7% with KM12 colon.
Take `Cc1c(C(=O)NC(Cc2ccccc2)C(O)C(=O)NCc2ccc(F)cc2)[nH]c2ccccc2c1=O` (stereo not drawn): the growth is 102% in the experiment on T-47D breast; 108% with BT-549 breast; 101% in the experiment on MDA-MB-435 melanoma; 114% in the experiment on SW-620 colon; 104% in the experiment with MCF7 breast; 104% in the experiment with HCT-116 colon. Moreover, the growth is 118% in the experiment on HCC-2998 colon and 102% in the experiment on KM12 colon.
